The values that follow come from PubChem BioAssay (NCI).

The panel holds about 79,000 compounds, 15% with a hit somewhere; the sample as a whole holds those more often. Unmarked numbers belong to inactive results. The source made the active and inactive calls. Cut-off read from the data, not from the text of the source: active = growth inhibition above about 70%; inactive = the rest.

Assay [1] can be described thus: NCI Yeast Anticancer Drug Screen. Data for the rad50 strain (AID 155).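 Note: 0% = growth of vehicle-only cultures of the same strain.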 Particulars: S. cerevisiae rad50 strain growth inhibition; at 50.0 µM; stronger effect = higher value. In outline: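 A DNA repair-deficient yeast mutant serves as the test organism; compound-induced growth inhibition is calculated against vehicle-treated cells.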
Assay [2] can be described thus: NCI Yeast Anticancer Drug Screen. Data for the mec2-1 strain (AID 157). As to conditions: S. cerevisiae mec2-1 strain, at 50.0 µM, stronger effect = higher value. In outline:
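Yeast mec2-1 mutant treated with compound. Readout: growth inhibition vs vehicle controls.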

Assay [3] in a line: NCI Yeast Anticancer Drug Screen. Data for the sgs1 mgt1 strain (AID 161).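 Note: 0% = growth of cultures given vehicle only.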 Particulars: S. cerevisiae sgs1 mgt1 strain, at 50.0 µM, stronger effect = higher value. In outline: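 Read-out: growth inhibition vs vehicle controls. Cells: mutant yeast strain deficient in DNA damage repair.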
Assay [4] can be described thus: NCI Yeast Anticancer Drug Screen. Data for the cln2 rad14 strain (AID 165).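 Note: 0% = growth equal to vehicle treated cultures.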 Particulars: S. cerevisiae cln2 rad14 strain, at 50.0 µM, stronger effect = higher value. Summed up:
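cln2 rad14 yeast strain; compound exposure; growth inhibition read vs vehicle controls.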

A short description of assay [5]: NCI Yeast Anticancer Drug Screen. Data for the bub3 strain (AID 167). As to conditions: S. cerevisiae bub3 mutant strain, at 50.0 µM, stronger effect = higher value. In outline:
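Inhibition values come from growth of compound-treated mutant yeast normalised to vehicle-treated controls.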

Assay [6] in a line: NCI Yeast Anticancer Drug Screen. Data for the mlh1 rad18 strain (AID 175). Particulars: S. cerevisiae mlh1 rad18 strain growth inhibition; at 50.0 µM; stronger effect = higher value. In outline:
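Yeast w/ defined DNA-repair lesions; compound exposure; growth vs vehicle controls → % inhibition.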

Take `O=[N+]([O-])c1cccc(C=NC23CC4CC(CC(C4)C2)C3)c1`: the growth inhibition is -2.15% in assay [1]; 7.45% in assay [2]; -29.6% in assay [3]; 28.7% in assay [4]; 30.1% in assay [5]; -4.15% in assay [6].
As to `CC(=O)Nc1ccc(S(=O)(=O)Nc2ccc([N+](=O)[O-])cc2)cc1`, the growth inhibition is -37.4% in assay [1]; -40% in assay [2]; -22.8% in assay [3]; -8.65% in assay [4]; -31.9% in assay [5]; -36% in assay [6].
In the case of `[Cl][Co][Cl].[NH-]CCC[NH-].[NH-]CCC[NH-]`, the growth inhibition in assay [1] was 1.5%; in assay [2], 21.3%; in assay [3], 13.3%; in assay [4] it was 10.2%; in assay [5] it was -4.4%; in assay [6] it was 16.7%.
Turning to `OC1c2c(ccc3ccccc23)CCC1N1CCCCC1` (stereo not given), the growth inhibition was 12.6% in assay [1]; -4.45% in assay [2]; 0.9% in assay [3]; -34.5% in assay [4]; -13.4% in assay [5]; -5% in assay [6].
As to `Cc1c(-c2ccccc2)[nH]c2cc(Cl)ccc2c1=O`, the growth inhibition was -28.9% in assay [1]; 2.55% in assay [2]; -16.4% in assay [3]; 13% in assay [4]; 16.9% in assay [5]; -10.3% in assay [6].
Take `Clc1ccc(-c2cc(-c3ccc(Cl)cc3)n(-c3ccccc3)n2)cc1`: the growth inhibition was -17.5% in assay [1]; -33.9% in assay [2]; -24.2% in assay [3]; 4% in assay [4]; 6.55% in assay [5]; -9.2% in assay [6].
With `O=C(c1ccccc1)C(c1ccccc1)n1nc2c(c1-c1ccccc1)CCCC2` (stereo not given), the growth inhibition in assay [1] is 84.4% (active); in assay [2] it was 87.2% (active); in assay [3], 83.9% (active); in assay [4], 88.4% (active); in assay [5], 86.4% (active); in assay [6] it was 91.4% (active).
As for `CCOC(=O)C(=N\Nc1ccccc1Br)/C(C)=N\NC(N)=S`, the growth inhibition is 50% in assay [1]; 19.6% in assay [2]; 56.9% in assay [3]; 14.7% in assay [4]; 9.3% in assay [5]; 33% in assay [6].
As for `CC(C)(C#N)NC(=O)NC(C)(C)C(N)=O`, the growth inhibition in assay [1] was -4.1%; in assay [2] it was 2.25%; in assay [3], -3.25%; in assay [4], -50.2%; in assay [5], 9.5%; in assay [6], -1.4%.
Take `CC(=N/N(C)c1ccccc1)/C(C)=N/N(C)c1ccccc1`: the growth inhibition in assay [1] is 19.1%; in assay [2], 6.7%; in assay [3], 3.7%; in assay [4] it was 3.65%; in assay [5], 4.35%; in assay [6], 15.8%.
Take `OCCOc1c(Cl)c(C(Cl)(Cl)Cl)nc2ccccc12`: the growth inhibition in assay [1] was 84.2% (active); in assay [2] it was 95.3% (active); in assay [3], 91% (active); in assay [4], 46%; in assay [5] it was 94% (active); in assay [6], 94.3% (active).
Consider `c1ccc(-c2ccc(-c3ccccc3)cc2)cc1`, for which the growth inhibition in assay [1] is -14.5%; in assay [2], -9.4%; in assay [3] it was -15.1%; in assay [4], -15.2%; in assay [5], 18.6%; in assay [6], -30.9%.
Consider `COc1cc(C2SC(N)=Nc3c2c(C)nn3C(=O)c2ccc(Cl)cc2)ccc1O` (stereo not given), for which the growth inhibition is -36.7% in assay [1]; 15.8% in assay [2]; -9.55% in assay [3]; -30.4% in assay [4]; 16.8% in assay [5]; -10.2% in assay [6].
As for `CNC(=O)c1ccccc1CC(O)c1ccccc1` (stereo not given), the growth inhibition in assay [1] is -7.95%; in assay [2], 0.65%; in assay [3] it was 4.75%; in assay [4] it was 6.75%; in assay [5], 0.9%; in assay [6], 8.95%.
In the case of `COc1ccc(N=Nc2c(-c3ccccc3)nn(C(=O)CC(=O)Nc3ccc(OC)cc3)c2-c2ccccc2)cc1`, the growth inhibition in assay [1] was -17%; in assay [2], -1.7%; in assay [3] it was -0.8%; in assay [4], -25.4%; in assay [5], 11.7%; in assay [6] it was -3.35%.
Take `CC(C)(C)c1ccc(C(=O)N2CCOC23CCCCC3)cc1`: the growth inhibition in assay [1] is -11.7%; in assay [2], -20.1%; in assay [3] it was 7.25%; in assay [4] it was 3.2%; in assay [5] it was 17.1%; in assay [6] it was -38.5%.
`COc1ccc(CC(N)C(=O)OC(C)C)cc1` (stereo not given): the growth inhibition in assay [1] was -16.3%; in assay [2], -12.3%; in assay [3] it was -5.05%; in assay [4], -36%; in assay [5], 11%; in assay [6], 1.4%.
As for `CCCn1c(CC)nc([N+](=O)[O-])c1Sc1ncn[nH]1`, the growth inhibition in assay [1] is -14.7%; in assay [2], -23.1%; in assay [3], -7.1%; in assay [4] it was 9.1%; in assay [5] it was -5.6%; in assay [6], -11.5%.
On to `C=C(C)COC(=O)COc1ccc(Cl)cc1`, for which the growth inhibition is 1.05% in assay [1]; -32.7% in assay [2]; -3.5% in assay [3]; 0.45% in assay [4]; 3.5% in assay [5]; 5.45% in assay [6].
For `COc1ccc(Nc2cccc(Cl)c2)cc1`, the growth inhibition in assay [1] is 97% (active); in assay [2], 98.2% (active); in assay [3] it was 96.5% (active); in assay [4] it was 95.9% (active); in assay [5], 95.6% (active); in assay [6], 97.8% (active).
